90 compounds from PubChem BioAssay AID493034 (The Scripps Research Institute Molecular Screening Center, 2011) can be followed below.

Hit rate of the full screen: of about 2,400 compounds, about 2,200 (92%) were called active. So high a share suggests a set chosen from earlier hits. Some of the results follow. A number with no mark means an inactive call.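 How the source made its calls: active means mean inhibition over triplicate runs exceeds the cutoff derived for the earlier primary screen (cut at about 25% in these data); inactive means the rest.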

Sequence of Platelet-activating factor acetylhydrolase IB subunit alpha2 (Homo sapiens) (P68402 whole entry, looked up): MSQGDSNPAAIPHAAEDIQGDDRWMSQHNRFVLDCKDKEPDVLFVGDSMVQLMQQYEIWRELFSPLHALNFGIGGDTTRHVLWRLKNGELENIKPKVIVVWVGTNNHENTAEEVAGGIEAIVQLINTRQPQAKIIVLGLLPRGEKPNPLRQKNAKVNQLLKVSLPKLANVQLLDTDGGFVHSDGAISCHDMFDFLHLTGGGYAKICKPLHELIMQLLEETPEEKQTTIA

The assay addresses Platelet-activating factor acetylhydrolase IB subunit alpha2 (Homo sapiens) (UniProt P68402). Kind of assay: PAFAH1B2 inhibitors, confirmation, biochemical, fluorescence polarization, FP-rhodamine probe, triplicate (AID 493034).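 Further: 0% = enzyme with DMSO and 100% = wells lacking PAFAH1B2 protein; inhibitors lower polarization by leaving the probe unbound.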 The conditions noted are these: recombinant PAFAH1B2, FP-rhodamine probe fluorescence polarization; at 3.39 µM; active compounds read high. In general terms: Fluorescence polarisation rises when a labelled molecule tumbles more slowly, as on binding a larger partner.
Broadly, the inhibition is the percentage by which the read-out fell short of the control. As to `Cc1csc(SCC(=O)NCCc2ccc(Cl)cc2)n1`, the inhibition was 22.8%.
Under `Cc1ccc(SCC(=O)NC(C)c2ccccc2)cc1` (stereo not given) stands 21%; under `Nc1scc(-c2ccncc2)c1Cl`, 91.5% (active); under `CC(C)(C)c1ccc(S(=O)(=O)/N=C2\C=C(NS(=O)(=O)c3ccccc3)C(=O)c3ccccc32)cc1`, 11.4%.
Under `O=C(O)c1sccc1SCc1ccc(Cl)cc1Cl` stands 22.4%.
Under `Oc1[nH]c2ccc(Br)cc2c1N=Nc1nn[nH]n1` stands 69.4% (active); under `CC(C)c1ccc(C(C)NCCS(=O)(=O)c2ccc(Cl)cc2)cc1` (stereo not given), 18.1%; under `CC(C)(C)c1ccc(C2=CC(c3ccccc3F)n3ncnc3N2)cc1` (stereo not given), 15.1%.
Take `COc1ccccc1CNC(=O)COC(=O)c1ccc(C(=O)c2ccccc2)cc1`: the inhibition is 3.07%.
Under `CC(C)CNC(=O)c1cccc(NC(=O)CSc2ccc(Cl)cc2)c1` stands 22.5%; under `CC1CCN(S(=O)(=O)c2cccc(C(=O)N(C)C3CCS(=O)(=O)C3)c2)CC1` (stereo not given), 23.7%; under `O=c1[nH]c(CN2CCN(c3ccc([N+](=O)[O-])cc3)CC2)nc2ccsc12`, 31.1% (active).
Under `O=C(O)c1ccc(N=Nc2c(O)[nH]c3ccc(Br)cc23)cc1` stands 25.6% (active); under `Cc1nc2ccccn2c1-c1ccnn1S(=O)(=O)c1ccc(F)cc1`, 22.7%.
Under `Cc1ccc(S(=O)(=O)/N=C2\SC(CC(=O)Nc3ccc(F)cc3)C(=O)N2c2ccccc2)cc1` (stereo not given) stands 23.5%; under `CC(C)(C)[C@H]1COC(=O)[C@@H](Cc2ccc(F)cc2)CC/C=C/C[C@@H](CC(=O)N[C@H](CO)Cc2ccccc2)C(=O)N1`, 26.6% (active).
As to `Cc1ccc(S(=O)(=O)Oc2ccc(/C=C3/C(=N)N4C(=NC3=O)SN=C4S(C)(=O)=O)cc2)cc1`, the inhibition was 50% (active).
Under `O=C(C[C@H]1C/C=C/CC[C@H](Cc2ccc(F)cc2)C(=O)O[C@H](c2ccccc2)CNC1=O)NCCO` stands 23.6%; under `CC(NC(=O)COC(=O)C12CC3CC(CC(Br)(C3)C1)C2)c1ccccc1` (stereo not given), 31% (active).
Under `CC1=C(C(=O)OCC(Br)(Br)Br)C(c2cccc([N+](=O)[O-])c2)NC(=O)N1CCCC(=O)O` (stereo not given) stands 90.6% (active).
With `CCOC(=O)c1sc(NC(=O)CN(CC(C)C)CC(C)C)c(C(=O)OCC)c1C`, the inhibition is 6.46%.
Under `NS(=O)(=O)c1cccc(NC(=O)CC23CC4CC(C2)CC(CC(=O)Nc2cccc(S(N)(=O)=O)c2)(C4)C3)c1` stands 27.4% (active); under `Cc1cc(-c2ccccc2)c2ccc(NC(=O)C(C)(C)C)nc2n1`, 23.8%; under `Cc1ccc(S(=O)(=O)N/N=C/c2cccn2-c2ccc(Cl)cc2)cc1`, 45% (active).
Under `Clc1ccc(SCCn2ccnc2)cc1` stands 37.8% (active).
Under `CCCCc1cc(=O)oc2cc(C)cc(OCC(=O)NC(Cc3ccc(Cl)cc3)C(=O)O)c12` (stereo not given) stands 22.2%; under `O=C(CSc1ncn[nH]1)NCCc1ccc(Cl)cc1`, 18.2%; under `Nc1ccc(CSc2ccccc2)cc1`, 30.1% (active).
Regarding `CCCC(=O)Nc1sc(-c2ccccc2)c(-c2ccccc2)c1C(=O)O`, the inhibition was 43.5% (active).
Under `C[C@H](CO)N1C[C@H](C)[C@@H](CN(C)C(=O)Nc2ccc(C(F)(F)F)cc2)Oc2c(NC(=O)Nc3ccc(C(F)(F)F)cc3)cccc2C1=O` stands 62.5% (active); under `C[C@H]1CCC[C@]2(C)C[C@H]3OC(=O)C(CN4CCCCCC4)[C@H]3C=C12` (stereo not given in full), 17.8%; under `CC(=O)N1CCOc2ccc(S(=O)(=O)NCCc3ccc(C)cc3)cc21`, 23.7%.
Under `COc1cc(/C=N/NC(=O)c2cc(C34CC5CC(CC(C5)C3)C4)[nH]n2)ccc1O` stands 24.7% (active); under `CNC(=O)c1cc(C(=O)c2ccc(Cl)cc2)c(Br)[nH]1`, 14%; under `C=CCNC(=O)C1CCN(S(=O)(=O)c2ccc(Br)cc2)CC1`, 23.8%.
Under `CCOc1cc(/C=C(/C#N)c2ccc(F)cc2)ccc1OCc1ccc(C(=O)O)o1` stands 4.35%.
`O=C1OC[C@@H]2CCCN2C(=O)[C@H](CC(=O)N(CCO)Cc2ccccc2)C/C=C\C[C@H]1Cc1ccc(F)cc1`: the inhibition was 33.2% (active).
`O=C(OCCc1ccccc1)c1cc(O)c(O)c(O)c1`: the inhibition is 34.3% (active).
Under `Cc1occc1C(=O)O/N=C(\N)c1ccc(Cl)cc1` stands 27.4% (active); under `CC(=O)c1sc(NC(=O)C2(F)C(F)(F)C(F)(F)C(F)(F)C(F)(F)C2(F)F)nc1C`, 28.6% (active).
Under `Cc1ccc(S(=O)(=O)NC(=O)Nc2nc(-c3ccc(F)c(F)c3)cs2)cc1` stands 9.68%; under `C=CCn1c(-c2cccn(Cc3ccc(Cl)cc3)c2=O)n[nH]c1=S`, 22.8%; under `Cc1ccc([C@@H]2CC=C(C(=O)O)[C@H](c3ccc(C(C)(C)C)cc3)N2S(=O)(=O)c2ccc(C)cc2)cc1`, 95.5% (active).
Under `CN1CCN(S(=O)(=O)c2ccc(Sc3nnc(-c4cccs4)n3-c3ccccc3)nc2)CC1` stands 21.5%.
Regarding `O=C(NCc1ccc(Cl)cc1)C(=O)NCC1OCCN1S(=O)(=O)c1cc(F)ccc1F` (stereo not given), the inhibition is 20.3%.
Under `Cc1noc(NS(=O)(=O)c2ccc(NC(=O)CC34CC5CC(CC(Br)(C5)C3)C4)cc2)c1C` stands 30.9% (active); under `CC(C)C1Nc2ccc(S(N)(=O)=O)cc2C2C=CCC21` (stereo not given), 23%; under `CCOc1ccc2nc(NC(=O)CSc3nc(-c4ccccc4)c(C#N)c(=O)[nH]3)sc2c1`, 81.7% (active).
Under `O=C(O)C/C(=C\c1cc2c(cc1Br)OCO2)c1nc2ccccc2s1` stands 22.2%; under `Cc1ccc(S(=O)(=O)N2[C@@H](c3ccccc3)C(C(=O)O)=CC[C@H]2c2cccc(C)c2)cc1`, 21.1%; under `CC1(COS(N)(=O)=O)CCCCC1`, 16.8%.
Under `O=C1NC[C@H](c2ccccc2)OC(=O)[C@H](Cc2ccc(F)cc2)C/C=C\C[C@H]1CC(=O)N(CCO)Cc1ccccc1` stands 49.6% (active); under `COc1ccc(/C=C\C(=O)CC(O)(c2ccccc2)C(F)(F)F)cc1` (stereo not given), 21.6%; under `NC1=NC(=O)/C(=C/c2cn(CCC(=O)O)nc2-c2ccc(F)cc2)S1`, 38.2% (active).
Consider `NC(=NCCc1ccc(Cl)cc1)NS(=O)(=O)c1ccc(F)cc1`, for which the inhibition was 50.7% (active).
As to `S=c1[nH]nc(Cc2ccc(Br)cc2)n1/N=C/c1ccc(Cl)cc1`, the inhibition was 20%.
`CCN(Cc1ccccc1)C(=O)COC(=O)c1cc(S(=O)(=O)Nc2ccccc2OC)ccc1O`: the inhibition is 23.2%.
Under `CCCCNC(=O)Oc1ccc(C(=O)N2c3ccccc3NC(=O)C2C)cc1` (stereo not given) stands 41.2% (active).
Under `O=C(O)c1[nH]c2ccccc2c1C(c1cccc(O)c1)c1c(C(=O)O)[nH]c2ccccc12` stands 80.5% (active).
Under `O=C(O/N=C1/CCCc2occc21)c1ccc(Cl)cc1Cl` stands 19.3%; under `COc1ccc(S(=O)(=O)Nc2ccc3c(c2)C(=O)N([C@@H](C)CO)C[C@H](C)[C@H](CN(C)S(=O)(=O)c2ccc(F)cc2)O3)cc1`, 22.2%; under `Cc1ccccc1C(=O)N1CCN(c2ccc(NC(=O)CSc3ccc(Cl)cc3)cc2)CC1`, 23.5%.
Regarding `Cc1ccc(S(=O)(=O)N2[C@@H](c3cccc(C)c3)C(C(=O)O)=C[C@H]2C(C)(C)C)cc1`, the inhibition is 18.7%.
In the case of `CN(C(=O)Cc1c(C(=O)O)n(C)c2ccccc12)c1ccc(Cl)cc1`, the inhibition was 41.1% (active).
Under `CN(Cc1cccs1)C(=O)CCNS(=O)(=O)c1ccc(Br)cc1` stands 21.4%.
Under `CC(C)c1ccc(-c2nc(N3CCOCC3)[nH]c(=O)c2C#N)cc1` stands 23.2%; under `CC(NC(=O)CN1C(=O)NC(Cc2ccccc2)(Cc2ccccc2)C1=O)C12CC3CC(CC(C3)C1)C2` (stereo not given), 71.1% (active).
Under `O=c1c2c(nc3cc(-c4ccc(Cl)cc4)[nH]n13)CCS2` stands 11.7%; under `Cc1ccc(CSc2nnc(NC(=O)C3COc4ccccc4O3)s2)cc1` (stereo not given), 21.4%; under `CCCn1cnc2cc(NCc3ccc(Br)cc3)ccc21`, 33.7% (active).
Regarding `Cc1ccc(Sc2ccc(/C=C3/C(=O)NN(c4ccccc4)C3=O)o2)cc1`, the inhibition is 73.8% (active).
Under `O=C(COc1ccc2c(-c3ccccc3)cc(=O)oc2c1)N[C@@H](Cc1c[nH]c2ccc(O)cc12)C(=O)O` stands 55.4% (active); under `Cc1ccc(S(=O)(=O)N2CCCCC2)cc1C(=O)OCC(=O)N1c2ccccc2NC(=O)C1(C)C`, 23.6%; under `CC(C)(C)[C@H]1COC(=O)[C@@H](Cc2ccc(F)cc2)C/C=C\C[C@@H](CC(=O)N[C@@H](CO)Cc2ccccc2)C(=O)N1`, 32.7% (active).
In the case of `N#CC1(C#N)CC(C=O)=C(N)C1(C#N)CC(=O)C12CC3CC(CC(C3)C1)C2` (stereo not given), the inhibition was 17.2%.
For the compound `O=C(NNC(=O)C1CCN(S(=O)(=O)c2ccc(Cl)cc2)CC1)c1ccccc1`, the inhibition was 24%.
Under `O=C(NNS(=O)(=O)c1ccc(Cl)cc1)c1cc(-c2ccccc2)nc2ccccc12` stands 54.4% (active).
Under `Cc1cc(C)cc(NC(=O)Nc2ccc(-n3ccc(C(F)(F)F)n3)cc2)c1` stands 0.5%; under `Cc1nc(SCCC(=O)O)c2cc(-c3ccccc3)sc2n1`, 33.6% (active); under `CC12CC3CC(C)(C1)CC(C(=O)N1CCN(C(=O)c4ccco4)CC1)(C3)C2`, 16.1%.
In the case of `CCn1cnc2cc(NCc3ccc(Cl)cc3)ccc21`, the inhibition is 20.5%.
Consider `O=C(CSc1nc(C2CC2)nc2ccccc12)Nc1ccc2c(c1)OCCO2`, for which the inhibition was 1.2%.
Under `S=C(NCCc1ccc(Cl)cc1)NC1CCCCC1` stands 22.8%.
Under `N#Cc1c(-c2ccccc2)nc(SCc2ccc(Cl)cc2)[nH]c1=O` stands 40% (active).
Under `C=C1C(=O)[C@@]23[C@H](O)C[C@@H]4C(C)(C)CC[C@H](O)[C@]4(C)[C@@H]2C[C@H](O)[C@@H]1[C@H]3O` stands 69.2% (active).
Consider `Cc1ccc(S(=O)(=O)N2CCN(C(=S)NCCc3ccccc3)CC2)cc1`, for which the inhibition is 34.8% (active).
Under `COc1cc(C(c2c(C(=O)O)[nH]c3ccccc23)c2c(C(=O)O)[nH]c3ccccc23)ccc1OCc1ccccc1` stands 37.9% (active); under `COc1cc(/C=N/NS(=O)(=O)c2ccc(C(C)(C)C)cc2)cc([N+](=O)[O-])c1O`, 14.5%; under `CCN(CC(=O)Nc1ccc(NC(C)=O)cc1)Cc1c(O)ccc2cc(Br)ccc12`, 59.1% (active).
Under `O=C(Nc1nc2ccc(S(=O)(=O)N3CCCCC3)cc2s1)c1ccncc1` stands 20.7%.
